Records with an inconclusive call do not appear. Entries that show only a call come without a potency. A number with no mark means an inactive call. Calls of active or inactive are those of the source. Calls come from the whole dose curve; as a rule, active = well fitted inhibition curve with a large enough effect; inconclusive = small, poorly fitted or top-dose-only effect; inactive = no such curve, though single readings can be large or run the other way.
Tests used:
[1] = tested on: Zika virus NS2B-NS3 protease (unlinked complex); assay: Primary screen GU Rhodamine qHTS for Zika virus inhibitors: Unlinked NS2B-NS3 protease assay (AID 1347159); note: nearly all actives have a fitted effect of over 60% in size
Outline: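 Percent inhibition came from the 15-min rise in Rhodamine110 fluorescence (1.5 microM substrate, ~15% conversion), normalized to no-inhibitor and no-enzyme wells and Hill-fitted. Unlinked protease, 25 nM, pH 8.0 Tris buffer; compounds up to 114 microM, 15-min preincubation.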

[2] = tested on: Zika virus NS2B-NS3 protease (linked construct); assay: Primary screen NINDS Rhodamine qHTS for Zika virus inhibitors (AID 1347160); note: nearly all actives have a fitted effect of over 55% in size
Outline: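 Rhodamine110-peptide cleavage (1.5 µM substrate) by 25 nM linked NS2B-NS3 enzyme at pH 8.0 (Tris, Tween 20), after 15 min RT preincubation with compounds; 15-min fluorescence change normalized to controls and Hill-fitted.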
Potency is the fitted concentration of half-maximal effect.

Row | Compound | Potency [1] | Potency [2] | activity change, negative = inhibition [1] | outcome [2]
1 | CC1=CC(=O)CC(C)(C)C1(O)CCC(C)O (centres undefined) | inactive | inactive | – | –
2 | CC(=O)OC(CSC1CCC(=O)OC(C)CCC(=O)C1)C(=O)O (centres undefined) | inactive | inactive | – | –
3 | CC1(CO)CC[C@]2(C(=O)O[C@@H]3O[C@H](CO)[C@@H](O)[C@H](O)[C@H]3O)CC[C@]3(C)C(=CCC4[C@@]5(C)CC[C@H](O[C@@H]6O[C@H](C(=O)O)[C@@H](O)[C@H](O)[C@H]6O)C(C)(C)C5CC[C@]43C)C2C1 (some centres undefined) | inactive | inactive | – | –
4 | NS(=O)(=O)OC[C@@H]1C[C@@H](n2ccc3c(N[C@H]4CCc5ccccc54)ncnc32)C[C@@H]1O | inactive | inactive | – | –
5 | OCc1ccccc1O[C@@H]1O[C@H](CO)[C@@H](O)[C@H](O)[C@H]1O | inactive | inactive | – | –
6 | COC(=O)c1cc(CN2CCN(C(=N)N)CC2)cc(C(=O)N2CCN(C(=O)c3ccc(C(=N)N)cc3)CC2)c1 | inactive | inactive | – | –
7 | C[C@H]1[C@H](C)CC[C@]2(C(=O)O)CC[C@]3(C(=O)O)C(=CCC4[C@@]5(C)CC[C@H](O[C@@H]6O[C@H](C)[C@@H](O)[C@H](O)[C@H]6O)C(C)(C)C5CC[C@]43C)[C@H]12 (some centres undefined) | inactive | inactive | – | –
8 | CC(C)(C)NCc1cc(Nc2ccnc3cc(Cl)ccc23)c2c(c1O)CCCC2 | – | – | 0% [at 1.28 µM] | inactive [at 0.684 µM]
9 | CC1(C)O[C@]23C[C@H]1C[C@H](OC(=O)c1ccoc1)[C@]2(C)[C@@H](OC(=O)c1ccoc1)CCC3(C)O (some centres undefined) | inactive | inactive | – | –
10 | Nc1nc(CC(=O)Nc2ccc(CCNCC(O)c3ccccc3)cc2)cs1 (centres undefined) | inactive | inactive | – | –
11 | CCC(=O)N[C@@H]1Cc2ccccc2[C@H](c2ccccc2)C1 | inactive | inactive | – | –
12 | O=C(Nc1cccnn1)N1CCC(=Cc2cccc(Oc3ccc(C(F)(F)F)cn3)c2)CC1 | inactive | inactive | – | –
13 | C#Cc1cnc2[nH]c(=O)n(C(CC)CC)c2n1 | inactive | inactive | – | –
14 | COC(=O)C1=COC(O[C@@H]2O[C@H](CO)[C@@H](O)[C@H](O)[C@H]2O)/C(=C\COC(=O)c2ccc(OC3OC(CO)C(O)C(O)C3O)c(OC)c2)C1CC(=O)OCCc1ccc(O)cc1 (some centres undefined) | inactive | inactive | – | –
15 | O=C(NCc1ccc(OC(F)(F)F)cc1)C1c2ccccc2C(=O)N1C1CCOCC1 (centres undefined) | inactive | inactive | – | –
16 | Cc1[nH]cnc1C1CCN(c2nc3cccc4c3n2CCC4=O)CC1 | inactive | inactive | – | –
17 | CC1(C)OC(=O)C(OCC2CC2)=C1c1ccc(S(C)(=O)=O)cc1 | inactive | inactive | – | –
18 | CC(=O)OC[C@]12[C@H](OC(C)=O)C(=O)[C@@H]3[C@@H](OC(C)=O)[C@@]14O[C@@]3(C)COC(=O)c1cccnc1[C@@H](C)[C@H](C)C(=O)O[C@@H]([C@H](OC(C)=O)[C@@H]2OC(C)=O)[C@]4(C)O | inactive | inactive | – | –
19 | COC1CC(=O)CCC(C)OC(=O)CC1O (centres undefined) | inactive | inactive | – | –
20 | O=C(O)CCc1cc2ccoc2cc1O[C@@H]1O[C@H](CO[C@@H]2OC[C@](O)(CO)[C@H]2O)[C@@H](O)[C@H](O)[C@H]1O | inactive | inactive | – | –
21 | CC(=O)N[C@H]1CCN(c2ccc(C3=NOC(CN[S+](=O)([O-])C(C)C)C3)cc2F)C1 (some centres undefined) | inactive | inactive | – | –
22 | CC(=O)NCCCCn1c2c(c3ccccc31)C(=O)NCC2 | inactive | inactive | – | –
23 | Clc1ccc2c(c1)C1=NCCN1c1c(-c3noc(C4CC4)n3)ncn1-2 | inactive | inactive | – | –
24 | CO/N=C(/C(=O)N[C@@H]1C(=O)N2C(C(=O)O)=C(CSC(=O)c3ccco3)CS[C@H]12)c1csc(N)n1 | 35.5 µM (active) | 25.1 µM (active) | – | –
25 | CC1(C)CC[C@]2(C(=O)O)CC[C@]3(C)C(=CCC4[C@@]5(C)CC[C@H](O[C@@H]6O[C@H](C(=O)O)[C@@H](O)[C@H](O)[C@H]6O)C(C)(CO)C5CC[C@]43C)C2C1 (some centres undefined) | inactive | inactive | – | –
26 | CC(NC(=O)CC(=O)O)c1nc2ccccc2c(=O)[nH]1 (centres undefined) | 44.7 µM (active) | 25.1 µM (active) | – | –
27 | CC1(C)CCC[C@@]2(C)[C@H]1[C@H](O)C=C1COC(=O)[C@@]12O | inactive | inactive | – | –
